Measurements from PubChem BioAssay AID1259415 (National Center for Advancing Translational Sciences (NCATS), 2018).
About 18,000 (4.4%) of roughly 410,000 compounds were called active. Roughly 7% stayed inconclusive and do not appear here. The list comes from a sample in which actives are over-represented; it also holds similar structures and randomly drawn compounds. A number with no mark means an inactive call. Rule as the data show it: active = activity change below about -60%; inconclusive = no clear call, values can overlap the other calls; inactive = above about -39%.

Assay: qHTS Assay for inhibitors of the human cytomegalovirus (HCMV)
Conditions: HFF cells, HCMV-luciferase reporter, 72 h; at 57.5 µM; stronger effect = lower value
Summary of the method: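 Cell-based, HFFs, 1000 cells/well, 16 h 37C; cpds in DMSO + HCMV-luc, MOI 1 PFU/cell; 72 h 37C; OneGlo luminescence after 5 min RT; norm. to buffer vs Salinomycin 10uM.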
% is scaled to controls: 0 for no effect and ±100 for the full control effect.

Row | Compound | activity change, negative = inhibition
1 | CCC(=O)c1cc(F)ccc1OCC(=O)Nc1ccc2c(c1)OCCO2 | -17.8%
2 | CCOC(=O)c1c(C)[nH]c(C)c1S(=O)(=O)NCC(=O)NCc1cccc(C)c1 | -20.2%
3 | CCC(Cc1ccccc1)NS(=O)(=O)c1ccc2c(c1)NC(=O)CS2 (stereo unspecified) | -70.6% (active)
4 | CCOC(=O)c1ccc(NC(=S)N2CCN(c3ccccn3)CC2)cc1 | 0.324%
5 | COc1ccc(Cc2n[nH]c(=S)n2NC(=O)Nc2ccc(C)cc2)cc1 | 4.71%
6 | CN(c1ccccc1)S(=O)(=O)c1cccc(C(=O)NNC(=O)c2ccncc2)c1 | -31.6%
7 | O=C(O)c1cc2c(cc1NC(=O)c1c(F)cccc1Cl)OCCCO2 | -29.4%
8 | CN(C)c1cccc(C(=O)Nc2nc3ccc(S(=O)(=O)NC(C)(C)C)cc3s2)c1 | -29.3%
9 | CCCOc1ccc(Cc2c(Cl)nc(SC)nc2NC)cc1 | -93.9% (active)
10 | CNS(=O)(=O)c1ccc(C(=O)NCC(=O)NCCc2ccc3c(c2)OCCO3)cc1 | -5.01%
11 | Cc1nn2c(NCCN(C)C)c3c(nc2c1-c1ccccc1)CCC3 | -16.5%
12 | Cc1ccc(-c2cc(C(=O)Oc3ccccc3Cl)no2)cc1C | 81.2%
13 | Cc1ccc(CNC(=O)CCCNC(=O)c2ccc(Cl)cc2)n1C | 43.4%
14 | Oc1ccc(-c2nc3ccc(Cl)cn3c2Nc2ccc3c(c2)OCO3)cc1 | 12.9%
15 | O=C1Nc2cc(Cl)c(Cl)cc2N(O)N1c1ccccc1Cl | -10%
16 | CN1C(=O)/C(=C/C=C2\SCCN2C)OC1=S | 143%

Row | Compound | activity change, negative = inhibition
17 | CCOC(=O)C1=C(C)NC(C)=C(C(=O)OCC)C1C1=COCCO1 | 42.6%
18 | CCO/C=C1\C(=O)N(c2ccc(OCC)cc2)C(=O)c2ccccc21 | -9.21%
19 | COc1ccccc1CNCc1ccc(C(=O)O)s1 | -9.76%
20 | COc1ccc(NS(=O)(=O)c2cc3c4c(c2)CC(=O)N4CCC3)cc1Cl | -18.7%
21 | COc1cc(CNCCSc2nnnn2C)ccc1OCc1c(F)cccc1Cl | -60.3% (active)
22 | NC(=O)C(Cc1ccccc1)NC(=O)C12CC3CC(CC(C3)C1)C2 (stereo unspecified) | 50.8%
23 | CC(C)c1ccc(Cn2c(COc3ccccc3)nc3ccccc32)cc1 | 57.2%
24 | CCOc1ccc(-c2cc(C(=O)N/N=C/c3ccc(O)cc3)c3ccccc3n2)cc1 | -83% (active)
25 | CN(c1ccccc1)S(=O)(=O)c1cc(C(=O)Nc2nc3ccccc3[nH]2)ccc1Cl | -61.3% (active)
26 | Cn1c(=O)c2c(nc(Oc3ccc(C#N)cc3)n2Cc2ccc(Cl)cc2Cl)n(C)c1=O | -9.46%
27 | COc1ccc(NC(=O)c2cnc(Nc3ccc(C)c(Cl)c3)c3ccccc23)cc1OC | -10.9%
28 | CN(C(=O)CCNC(=O)Cn1ccc2ccccc2c1=O)c1ccc(Br)cc1 | 9.17%
29 | COc1ccc(CCNc2ncnc3c2nnn3Cc2ccccc2)cc1 | -95.1% (active)
30 | CC(=O)Oc1ccc(N(C(C)=O)S(=O)(=O)c2ccc3ccccc3c2)cc1Br | -69.6% (active)
31 | Clc1ccc(C[n+]2cc(-c3ccc(Cl)cc3)n3c2CCC3)cc1 | -74.1% (active)
